ANO1 block – TMEM16A chloride channel inhibitors, primary screen, cell-based, HTS; AID 588511, 2011; normalized B-score (activity score, 25-100; higher = stronger inhibition) at 10 µM; Anoctamin-1 (Mus musculus), Q8BHY3; 1.2% of 310,000 active; HEK293 TMEM16A/YFP iodide influx fluorescence, ionomycin;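 active means ratio plate-corrected score three or more library SD toward inhibition, starting fluorescence score within five deviations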;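 further: score derived from kinetic fluorescence span divided by baseline fluorescence per well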
ANO1 activ – TMEM16A chloride channel activators or potentiators, primary screen, cell-based, HTS; HEK293 TMEM16A/YFP-H148Q/I152L, iodide quench fluorescence; active compounds read low; Anoctamin-1 (Mus musculus), Q8BHY3; B-score at 10 µM; 0.3% of 340,000 active;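 active means fluorescence-ratio B-score plate-corrected deviation score at least 3 library SD below zero, with starting fluorescence score within 5 deviations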;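 further: channel opened by trigger with iodide after compound preincubation; score built on the fluorescence ratio of max minus min over baseline; more negative score means more quench and so TMEM16A activation or potentiation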
CHT inh – inhibitors of human choline transporter CHT; High affinity choline transporter 1 (Homo sapiens), Q9GZV3; CHT-expressing cells, membrane potential dye, choline response; active compounds read low; B-score at 10 µM; 0.86% of 310,000 active; AID 488975, 2010;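 active means B-score over 3 SD under the library average, and starting fluorescence ratio not unusually high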;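 further: choline stimulus applied at its EC90 after an EC20 pre-addition; B-score computed on integrated fluorescence ratio after choline addition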
Target sequence (Q9GZV3 whole entry, looked up): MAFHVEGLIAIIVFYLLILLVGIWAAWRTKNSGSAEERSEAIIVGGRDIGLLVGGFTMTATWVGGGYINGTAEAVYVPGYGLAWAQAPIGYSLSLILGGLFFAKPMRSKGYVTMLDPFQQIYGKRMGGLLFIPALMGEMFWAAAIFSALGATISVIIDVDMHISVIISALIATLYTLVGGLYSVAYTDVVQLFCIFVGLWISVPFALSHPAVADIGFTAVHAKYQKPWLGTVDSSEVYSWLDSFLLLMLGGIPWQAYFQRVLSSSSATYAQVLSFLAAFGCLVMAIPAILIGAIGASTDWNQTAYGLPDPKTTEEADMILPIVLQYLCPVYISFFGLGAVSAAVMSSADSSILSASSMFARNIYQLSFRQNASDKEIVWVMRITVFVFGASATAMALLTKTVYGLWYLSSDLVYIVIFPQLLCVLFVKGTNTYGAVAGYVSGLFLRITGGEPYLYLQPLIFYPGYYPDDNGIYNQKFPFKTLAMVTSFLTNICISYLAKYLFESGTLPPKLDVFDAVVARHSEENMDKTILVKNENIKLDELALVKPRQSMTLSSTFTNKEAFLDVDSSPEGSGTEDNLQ
CHT allo act – CHT positive allosteric modulators, primary screen, cell-based, membrane potential dye, choline EC20; B-score at 10 µM; CHT-expressing cells; active compounds read high; LV-AA mutant CHT in HEK293 cells; High affinity choline transporter 1 (Homo sapiens), Q9GZV3; 0.49% of 310,000 active;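 active means initial fluorescence not abnormally high and integrated response B-score, plate-corrected, over 3 SD above library mean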
The depositor's hits bear a star; i = inactive; / = not tested or not shown. An excerpt weighted towards active compounds, which were near 2.4% of everything screened.

SMILES	ANO1 block	ANO1 activ	CHT inh	CHT allo act
O=[N+]([O-])c1cccc(S(=O)(=O)Nc2nc3ccccc3nc2Nc2cccc(S(=O)(=O)N3CCCCC3)c2)c1	/	-5.3*	/	/
CN(C)c1ccc(/C=N/O)cc1	i	i	i	i
COc1ccc(-c2noc(-c3ccccc3C(=O)NCC3CCCO3)n2)cc1 (stereo not given)	i	i	i	i
CC(=O)Oc1ccc2oc(-c3ccccc3)c(C(N)=O)c2c1	i	/	i	i
CCN(c1cccc(C)c1)S(=O)(=O)c1ccc2c(c1)CCCN2C(C)=O	i	i	i	i
c1nc(NCCN2CCOCC2)c2c3c(sc2n1)CCCCC3	/	i	/	/
N#Cc1ccc(CN2CCN(CC(=O)NCCc3ccc(Cl)cc3Cl)CC2)cc1	i	i	i	i
COCC(=O)N1CCC(Oc2ccc(C(=O)N3C[C@@H]4CCC[C@H]3C4)cc2)CC1	/	i	/	/
Cc1ccc([N+](=O)[O-])cc1N	i	i	i	i
O=C(NCCCc1ccccc1)c1ccc(CS(=O)Cc2ccccc2Cl)o1 (stereo not given)	i	i	i	i
Cc1ccc(C(=O)Cn2c(C)cc(C)c(C#N)c2=O)cc1	i	i	i	i
CCCN(CCC)S(=O)(=O)c1ccc(C(=O)Nc2nnc(-c3cccc(OC)c3)o2)cc1	25*	i	i	i
Oc1ccc(CCNc2ncnc3ccc(Cl)cc23)cc1	100*	i	i	i
COC(=O)C(Cc1ccc(OC(=O)c2ccc(C(F)(F)F)cc2)cc1)N1Cc2ccccc2C1=O (stereo not given)	100*	i	i	i
O=C(NCC(c1cccs1)N1CCOCC1)c1ccccc1NS(=O)(=O)c1ccc(Cl)c([N+](=O)[O-])c1 (stereo not given)	25*	i	i	i
CCCCn1c(NC(=O)c2ccc(Br)o2)c(S(=O)(=O)c2ccccc2)c2nc3ccccc3nc21	100*	i	i	i
CN(Cc1ccccc1)C(=O)c1[nH]cnc1C(=O)NCc1ccccc1	/	-8.1*	/	/
O=c1c2ccccc2nnn1CSc1nc2ccccc2[nH]1	i	-7.6*	i	i
O=C(NC(=S)Nc1cc([N+](=O)[O-])ccc1O)c1ccc2c(c1)OCO2	i	i	i	i
O=C(CN1CCC(O)CC1)N1c2ccccc2C=Cc2ccccc21	i	i	i	i
O=C(CCc1nnc(Cc2ccc(-c3ccccc3)cc2)o1)NCCc1cccnc1	i	i	i	i
O=c1[nH]ncc(N2CCN(C(c3ccccc3)c3ccccc3)CC2)c1Cl	i	i	i	i
Cc1cccc2nc(CSc3ncccc3C(=O)O)cn12	i	i	i	i
COc1ccc(-c2cc3c(=O)n(CC(=O)Nc4ccc(Cl)cc4)nc(C)n3n2)cc1	i	i	i	i
COc1ccc(-c2ocnc2C(=O)NCc2nn(-c3ccccc3)nc2C)cc1	i	i	i	i
SMILES	ANO1 block	ANO1 activ	CHT inh	CHT allo act
CC(C)Cc1ccc(C(C)C(=O)OCC(=O)c2c[nH]c3ccccc23)cc1 (stereo not given)	100*	i	i	i
O=C(Nc1ccccc1N1CCCC1)C1CC(=O)N(Cc2ccccc2)C1 (stereo not given)	i	i	i	i
CCCSc1cc(N2CCCC2)nc(-c2ccccc2)n1	i	-26*	i	i
COc1ccc(-n2ccc(-c3nn(-c4cccc(C(F)(F)F)c4)ccc3=O)n2)cc1	i	-43*	i	i
Cc1cc(C(=O)CSc2nc(N)cc(N)n2)c(C)n1CC1CCCO1 (stereo not given)	/	i	/	/
C=CC[C@H](CC(=O)NCCO)C(=O)NC[C@@H](OC(=O)[C@@H](CC=C)CC(=O)OC(C)(C)C)c1ccccc1	/	-18*	/	/
CC(C)c1ccc(C2(C)NC(=O)N(CC(=O)NCC3COc4ccccc4O3)C2=O)cc1 (stereo not given)	/	i	/	/
COc1cccc(OCC(=O)NNC(=S)Nc2ccc(Cl)cc2Cl)c1	100*	i	i	i
COc1ccc(C(C)=O)cc1COC(=O)CCNS(=O)(=O)c1ccc(C)c(C)c1	i	i	i	i
CCCCn1cnc2c(c(-c3ccccc3)c(-c3ccccc3)n2Cc2ccco2)c1=N	100*	i	i	i
Oc1cc2c(cc1O)C1c3ccc(O)c(O)c3OCC1(O)C2 (stereo not given)	i	-12*	i	i
O=C(/C=C/c1cccc([N+](=O)[O-])c1)NCCSCc1cccc(Cl)c1	100*	i	i	i
CCc1ccc(Nc2n[n+](-c3ccccc3)c(-c3ccc(C(=O)O)cc3)s2)cc1	i	i	i	i
O=C(CC(C(=O)O)c1ccccc1)Nc1ccccc1 (stereo not given)	i	i	i	i
CC(=O)c1ccc(-n2c(-c3cc(-c4ccco4)[nH]n3)n[nH]c2=S)cc1	i	-12*	i	i
O=C1NN(c2ccccc2)C(=O)/C1=C\c1ccccc1OCC(=O)N1CCOCC1	25*	i	i	i
O=C(Nc1cc(S(=O)(=O)Nc2ccccc2Cl)ccc1O)c1ccc(F)cc1F	/	i	/	/
COc1cccc(-n2c(C)c(C(C)=O)c(C(C)=O)c2C)c1	i	-13*	i	i
COc1cc(SC#N)ccc1N=Cc1c(C)[nH]n(-c2ccc(C)c(C)c2)c1=O	i	-13*	i	i
COc1cccc(OC)c1OCCCOc1ccc([N+](=O)[O-])cc1Cl	100*	i	i	i
CCOc1ccc(NS(=O)(=O)c2ccc(NC(=S)NC(=O)C(C)C)cc2)cc1	i	i	i	i
Cc1cccc(OCC(=O)N(Cc2nnc(-c3ccccc3Cl)o2)C2CC2)c1	/	-29*	/	/
O=C([O-])c1cc(-c2ccccc2)cc(-c2ccccc2)[n+]1Cc1ccccc1	i	/	i	6.8*
CSc1ncccc1C(=O)OCC(=O)c1ccccc1Br	i	-23*	i	i
O=C(Nc1ccccc1C(=O)N/N=C/c1ccco1)c1ccccc1Cl	100*	i	i	i
O=C(CCc1nc(-c2ccccc2F)no1)Nc1ccc(Oc2ccccc2)cc1	100*	i	i	i

Assay outcomes: PubChem BioAssay, Johns Hopkins Ion Channel Center
